Results published in PubChem BioAssay (Tox21).
Where “and” joins values, the source holds several entries; their conditions need not be identical. Identical values can stand only once. Inconclusive results are not listed. Where a call stands in place of a potency, no number is given. Some structures have more than one record in an assay (separate samples or runs), and their calls can disagree. Calls of active or inactive are those of the source. Unless noted, calls follow the shape of the dose curve; as a rule, active = well fitted curve in the direction sought with a large enough effect in the repeat runs; inconclusive = weak or mixed curves; inactive = no such curve, though single readings can be large; an effect the other way counts as inactive or inconclusive.

Columns and labels:
[1] = qHTS assay to identify small molecule antagonists of the glucocorticoid receptor (GR) signaling pathway - cell viability counter screen (AID 720693); also: nearly all actives have a fitted effect of over 55% in size
[2] = qHTS assay for identifying genotoxic compounds that show differential cytotoxicity against isogenic chicken DT40 cell lines with known DNA damage response pathways - wild type cell line (AID 743012); also: nearly all actives have a fitted effect of over 60% in size; also: potency is read from the fitted curve at half-maximal effect
Outline: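 Quantitative HTS on parental DT40 cells: 40 h compound treatment at 37 C/5% CO2, with viability then determined by CellTiter-Glo luminescence. Values serve as the DNA repair-proficient reference for differential cytotoxicity.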

[3] = qHTS assay for identifying genotoxic compounds that show differential cytotoxicity against isogenic chicken DT40 cell lines with known DNA damage response pathways - Rev3 mutant cell line (AID 743014); also: nearly all actives have a fitted effect of over 55% in size; also: potency is read from the fitted curve at half-maximal effect
[4] = qHTS assay for identifying genotoxic compounds that show differential cytotoxicity against isogenic chicken DT40 cell lines with known DNA damage response pathways - Rad54/Ku70 mutant cell line (AID 743015); also: nearly all actives have a fitted effect of over 60% in size; also: potency is read from the fitted curve at half-maximal effect
[5] = qHTS assay to identify small molecule antagonists of the androgen receptor (AR) signaling pathway - cell viability counter screen (AID 743033; also: nearly all actives have a fitted effect of over 45% in size; also: potency is read from the fitted curve at half-maximal effect)
[6] = qHTS assay to identify small molecule antagonists of the androgen receptor (AR) signaling pathway using the MDA cell line - cell viability counter screen (AID 743041; also: nearly all actives have a fitted effect of over 45% in size)
Outline: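 R1881-driven MDA-kb2 AR-luc cells, 3,000/well, were dosed with library compounds for 16 h; cell health came from CellTiter-Fluor fluorescence in the reporter wells.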

[7] = qHTS assay to identify small molecule antagonists of the thyroid receptor (TR) signaling pathway - cell viability counter screen (AID 743064); also: nearly all actives have a fitted effect of over 50% in size; also: potency is read from the fitted curve at half-maximal effect
Outline: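 GH3.TRE-Luc cells, 4 h pre-plating; cpd + T3 1 nM final; 37 °C 23.5 h; CellTiter-Fluor 30 min; fluorescence read.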

[8] = qHTS assay to identify small molecule antagonists of the thyroid receptor (TR) signaling pathway (AID 743065); also: nearly all actives have a fitted effect of over 55% in size; also: potency is read from the fitted curve at half-maximal effect
Outline: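 Antagonism measured as loss of luciferase signal in GH3 cells stably carrying a TRE-luciferase reporter, co-treated with compound and T3 (1 nM final) for 23.5 h at 37 C. Viability was read in the same well by CellTiter-Fluor.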

[9] = tested on: thyroid hormone receptor (rat, GH3 cells); assay: qHTS assay to identify small molecule agonists of the thyroid receptor (TR) signaling pathway (AID 743066; calls by dose curve)
[10] = target: Estrogen receptor (Homo sapiens) (UniProt P03372); assay: qHTS assay to identify small molecule antagonists of the estrogen receptor alpha (ER-alpha) signaling pathway (AID 743069; active = well fitted curve in the direction sought with a large enough effect in the signal ratio in the repeat runs, not every such curve was filed as active; the % refers to the signal ratio)
Estrogen receptor (Homo sapiens), sequence (P03372 whole entry, looked up): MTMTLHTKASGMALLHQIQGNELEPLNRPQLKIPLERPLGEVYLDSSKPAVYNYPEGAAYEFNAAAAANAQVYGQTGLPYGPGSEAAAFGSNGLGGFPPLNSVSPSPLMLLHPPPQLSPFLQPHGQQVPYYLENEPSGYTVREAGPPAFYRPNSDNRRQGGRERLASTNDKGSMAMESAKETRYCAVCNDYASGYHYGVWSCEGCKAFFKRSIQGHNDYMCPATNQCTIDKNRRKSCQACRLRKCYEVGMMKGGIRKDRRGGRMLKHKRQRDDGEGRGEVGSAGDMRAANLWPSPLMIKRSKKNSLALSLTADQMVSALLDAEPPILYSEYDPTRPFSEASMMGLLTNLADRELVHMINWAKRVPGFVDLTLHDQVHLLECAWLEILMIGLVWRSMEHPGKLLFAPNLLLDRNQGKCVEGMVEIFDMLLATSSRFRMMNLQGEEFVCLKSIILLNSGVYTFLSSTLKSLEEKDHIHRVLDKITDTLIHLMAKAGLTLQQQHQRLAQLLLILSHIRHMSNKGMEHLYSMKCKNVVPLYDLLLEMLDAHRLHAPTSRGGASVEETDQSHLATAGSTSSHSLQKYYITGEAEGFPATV
Outline: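 Compound effects are measured against 17beta-estradiol stimulation in HEK293 cells with a UAS-controlled beta-lactamase reporter for ER-alpha. Exposure lasts 18 hr at 37C; LiveBLAzer B/G FRET substrate follows for 2 hr at room temperature.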

[11] = qHTS assay to identify small molecule antagonists of the estrogen receptor alpha (ER-alpha) signaling pathway - cell viability counter screen (AID 743074; calls by dose curve;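 also: HEK293 cells carrying ER-alpha-UAS-bla reporter stimulated with 17beta-estradiol; nearly all actives have a fitted effect of over 45% in size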; also: potency is read from the fitted curve at half-maximal effect)
[12] = target: Estrogen receptor (Homo sapiens) (UniProt P03372); assay: qHTS assay to identify small molecule agonists of the estrogen receptor alpha (ER-alpha) signaling pathway (AID 743075; calls by dose curve)
[13] = target: Estrogen receptor (Homo sapiens) (UniProt P03372); assay: qHTS assay to identify small molecule agonists of the estrogen receptor alpha (ER-alpha) signaling pathway using the BG1 cell line (AID 743079); also: nearly all actives have a fitted effect of over 20% in size
[14] = qHTS assay to identify small molecule antagonists of the estrogen receptor alpha (ER-alpha) signaling pathway using the BG1 cell line (AID 743080; calls by dose curve;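 also: BG1 cells stimulated with 17beta-estradiol alongside compound; series mostly up to about 70 µM; nearly all actives have a fitted effect of over 25% in size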)
Outline: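 BG1-Luc-4E2 cells (endogenous full-length ER-alpha, 4xERE luciferase) hormone-starved 5 days in charcoal-stripped FBS, plated 4,000/well for 24 h, then compound plus 17beta-estradiol for 21.5 h at 37 C; ONE-Glo luminescence read.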

[15] = qHTS assay to identify small molecule antagonists of the estrogen receptor alpha (ER-alpha) signaling pathway using the BG1 cell line - cell viability counter screen (AID 743081);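 also: compound given together with 17beta-estradiol as the ER stimulus; series mostly up to about 70 µM; nearly all actives have a fitted effect of over 45% in size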
[16] = target: Aromatase (Homo sapiens) (UniProt P11511); assay: qHTS assay to identify aromatase inhibitors (AID 743083); also: series mostly up to about 70 µM; nearly all actives have a fitted effect of over 55% in size
Aromatase (Homo sapiens), sequence (P11511 whole entry, looked up): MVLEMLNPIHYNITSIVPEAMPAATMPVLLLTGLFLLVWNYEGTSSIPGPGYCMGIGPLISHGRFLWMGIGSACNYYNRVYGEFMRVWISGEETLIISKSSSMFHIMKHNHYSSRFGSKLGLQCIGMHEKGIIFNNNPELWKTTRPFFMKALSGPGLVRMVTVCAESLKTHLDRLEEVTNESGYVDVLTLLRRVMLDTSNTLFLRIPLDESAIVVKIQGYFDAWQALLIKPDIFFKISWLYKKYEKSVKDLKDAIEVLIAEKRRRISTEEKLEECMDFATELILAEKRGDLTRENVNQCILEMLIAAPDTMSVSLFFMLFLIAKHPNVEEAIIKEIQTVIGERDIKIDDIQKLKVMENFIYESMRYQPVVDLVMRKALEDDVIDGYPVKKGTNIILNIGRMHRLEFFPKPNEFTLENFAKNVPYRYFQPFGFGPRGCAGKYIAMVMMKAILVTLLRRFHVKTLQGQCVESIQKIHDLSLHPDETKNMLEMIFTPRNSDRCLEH

[17] = qHTS assay to identify aromatase inhibitors - cell viability counter screen (AID 743084)
[18] = target: Androgen receptor (Homo sapiens) (UniProt P10275); assay: qHTS assay to identify small molecule agonists of the androgen receptor (AR) signaling pathway (AID 743036; active = well fitted activation curve with a large enough effect in the signal ratio in the repeat runs, with a control signal flat, not every such curve was filed as active; the % refers to the signal ratio)
Androgen receptor (Homo sapiens), sequence (P10275 whole entry, looked up): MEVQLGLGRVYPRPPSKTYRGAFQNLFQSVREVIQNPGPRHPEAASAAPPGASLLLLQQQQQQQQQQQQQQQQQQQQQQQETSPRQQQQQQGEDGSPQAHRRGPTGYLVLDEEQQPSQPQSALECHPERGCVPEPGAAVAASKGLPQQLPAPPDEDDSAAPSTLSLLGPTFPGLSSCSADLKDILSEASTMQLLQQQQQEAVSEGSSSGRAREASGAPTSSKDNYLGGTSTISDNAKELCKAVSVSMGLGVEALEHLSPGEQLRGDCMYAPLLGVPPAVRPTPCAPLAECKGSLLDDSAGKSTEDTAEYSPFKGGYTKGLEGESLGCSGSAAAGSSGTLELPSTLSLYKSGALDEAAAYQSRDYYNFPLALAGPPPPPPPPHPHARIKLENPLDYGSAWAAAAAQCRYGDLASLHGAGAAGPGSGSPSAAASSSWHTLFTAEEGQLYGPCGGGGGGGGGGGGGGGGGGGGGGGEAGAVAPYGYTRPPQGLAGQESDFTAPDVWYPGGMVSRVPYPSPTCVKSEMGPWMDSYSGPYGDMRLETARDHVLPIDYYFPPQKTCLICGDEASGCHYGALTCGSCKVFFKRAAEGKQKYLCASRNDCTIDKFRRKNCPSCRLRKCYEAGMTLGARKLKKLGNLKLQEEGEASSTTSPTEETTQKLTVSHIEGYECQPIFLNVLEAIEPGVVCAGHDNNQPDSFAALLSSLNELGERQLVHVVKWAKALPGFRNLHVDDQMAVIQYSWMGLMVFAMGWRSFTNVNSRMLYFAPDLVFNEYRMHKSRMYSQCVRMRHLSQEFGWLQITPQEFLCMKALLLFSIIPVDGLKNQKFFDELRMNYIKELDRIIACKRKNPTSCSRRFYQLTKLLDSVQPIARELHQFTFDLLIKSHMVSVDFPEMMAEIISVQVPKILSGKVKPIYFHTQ
Outline: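 AR-bla HEK293 cells, 2,000/well; 4 h preincubation 37C/5% CO2; compound (DMSO) 16 h at 37C; LiveBLAzer B/G FRET substrate 2 h RT; fluorescence intensity read-out.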

[19] = target: Androgen receptor (Homo sapiens) (UniProt P10275); assay: qHTS assay to identify small molecule agonists of the androgen receptor (AR) signaling pathway using the MDA cell line (AID 743040; also: nearly all actives have a fitted effect of over 20% in size)
Outline: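 After a 5 h incubation at 37C and 0% CO2, MDA-kb2 reporter cells were dosed with compounds in DMSO and kept 16 h under the same conditions. Luciferase activity was then read as luminescence with ONE-Glo.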

[20] = target: Androgen receptor (Homo sapiens) (UniProt P10275); assay: qHTS assay to identify small molecule antagonists of the androgen receptor (AR) signaling pathway using the MDA cell line (AID 743042; also: nearly all actives have a fitted effect of over 55% in size)
Outline: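 Antagonist mode: compounds plus R1881 agonist added to MDA-kb2 AR-luc cells, incubated 16 h at 37C. Luciferase reporter luminescence quantified, with multiplexed CellTiter-Fluor readout for cell viability.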

Row | SMILES | Potency [1] | Potency [2] | Potency [3] | Potency [4] | Potency [5] | Potency [6] | Potency [7] | Potency [8] | Potency [9] | Potency [10] | Potency [11] | Potency [12] | Potency [13] | Potency [14] | Potency [15] | Potency [16] | Potency [17] | outcome [18] | Potency [19] | Potency [20]
1 | CCCCCCCCCCCC(=O)OCC(O)CO (stereo unspecified) | inactive | inactive and 61.1 µM (active) | inactive | inactive and 61.1 µM (active) | inactive | inactive | inactive | inactive | inactive | inactive | inactive | inactive | inactive | inactive | inactive | inactive | inactive |  |  | 
2 | O=NN(CCCl)C(=O)NCCCl | inactive | inactive | inactive | inactive | inactive | inactive | inactive | inactive | inactive | inactive | inactive | inactive | inactive | inactive | inactive | inactive | inactive | inactive | inactive | inactive
3 | CCOC(=O)c1ccc(NC(=O)CN2CCCCC2)cc1 | inactive | 11.9 µM (active) | 10.6 µM (active) | 10.6 µM (active) | inactive | inactive | inactive |  | inactive | inactive | inactive | inactive |  |  | inactive | inactive | inactive | inactive | inactive | inactive
4 | COc1cc(NCc2ccc3nc(N)nc(N)c3c2C)cc(OC)c1OC | inactive | 0.133 µM (active) | 0.15 µM (active) | 0.266 µM (active) | 0.674 µM (active) | inactive | 8.41 µM (active) | 0.668 µM (active) | inactive | inactive | 0.213 µM (active) | inactive | inactive |  |  |  |  |  |  | 
5 | Nc1nc(-c2ccc([N+](=O)[O-])cc2)cs1 | inactive | inactive | inactive | inactive | inactive | inactive | inactive | inactive | inactive |  | inactive |  |  |  | inactive | inactive | inactive |  |  | 
6 | CCCCCC | inactive | inactive | inactive | inactive | inactive | inactive | inactive | inactive | inactive |  | inactive |  |  |  | inactive | inactive | inactive |  |  | 
7 | Cc1ccc(Cl)cc1N | inactive | inactive | inactive | inactive | inactive | inactive | inactive | inactive | inactive |  | inactive |  |  |  | inactive | inactive | inactive |  |  | 
8 | COc1cc(C(C)=O)ccc1OCCCN1CCC(c2noc3cc(F)ccc23)CC1 | inactive | 11.9 µM (active) | 18.8 µM (active) | 16.8 µM (active) | inactive | inactive | 21.1 µM (active) | 23.7 µM (active) | inactive | inactive | inactive | inactive | inactive | inactive |  | inactive | inactive |  |  | 
9 | O=C(O)c1ccc(O)cc1O | inactive | inactive | inactive | inactive | inactive | inactive | inactive | inactive | inactive |  | inactive |  |  |  | inactive | inactive | inactive |  |  | 
10 | OCC(CO)n1cnc(-c2ccc(F)cc2)c1-c1ccnc(Oc2ccccc2)n1 | inactive | 68.5 µM (active) | 68.5 µM (active) | 68.5 µM (active) | inactive | inactive | inactive | inactive | inactive | inactive | inactive | inactive | inactive | inactive | inactive | inactive | inactive |  |  | 
11 | COc1ccc(C)cc1 | inactive | inactive | inactive | inactive | inactive | inactive | inactive | inactive | inactive |  | inactive |  |  |  | inactive | inactive | inactive |  |  | 
12 | CC(C)(O)CCc1ccccc1 | inactive | inactive | inactive | inactive | inactive | inactive | inactive | inactive | inactive | inactive | inactive | inactive | inactive | inactive | inactive | inactive | inactive |  |  | 
13 | COC(OC)OC | inactive | inactive | inactive | inactive | inactive | inactive | inactive | inactive | inactive | inactive |  | inactive | inactive | inactive | inactive | inactive | inactive |  |  | 
14 | CC(=O)N[C@@H](Cc1ccc(O)cc1)C(=O)O | inactive | inactive | inactive | inactive | inactive | inactive | inactive | inactive | inactive |  | inactive |  |  |  | inactive |  |  |  |  | 
15 | O=C1NC(=O)c2cccc3cccc1c23 | inactive | inactive | inactive | 48.6 µM (active) | inactive | inactive | inactive | inactive | inactive |  | inactive | inactive | inactive | inactive | inactive | inactive | inactive |  |  | 
16 | COc1ccc(-c2cc(C(F)F)nn2-c2ccc(S(N)(=O)=O)cc2)cc1F | inactive | inactive | inactive | inactive | inactive | inactive | inactive | inactive | inactive | inactive | inactive | inactive | inactive | inactive | inactive | inactive | inactive |  |  | 
17 | CCC(=O)OCc1ccc(OC)cc1 | inactive | inactive | inactive | inactive | inactive | inactive | inactive | inactive | inactive |  | inactive |  |  |  | inactive |  |  |  |  | 
18 | CC(CN(CCN(CC(C)OCCO)CC(C)OCCO)CC(C)OCCO)OCCO (stereo unspecified) | inactive | 18.6 µM (active) | 10.5 µM (active) | 20.9 µM (active) | inactive | inactive | inactive | inactive | inactive |  | inactive |  |  |  | inactive | inactive | inactive |  |  | 
